Assay [1] deals with TRPC4 beta (transient receptor potential cation channel C4), mouse. Kind of assay: activators of mouse TRPC4 channel, confirmation, cell-based, Fluo4 calcium, HEK293 TRPC4beta/mu-opioid, duplicates, 10 µM (AID 2426;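 active = fluorescence ratio normalized to control raised more than 50% in primary screen plus both repeat runs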). The note with it: Fluo4 calcium fluorescence, at 10 µM; hits give high values.
Assay [2] concerns transient receptor potential cation channel C4 beta (TRPC4), mouse. The experiment in a line: activators of mouse TRPC4 channel, confirmation, cell-based, second round, Fluo4, HEK293 TRPC4beta/mu-opioid, 1 µM (AID 2461;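 active = primary screen active and over 50% activation in each of two duplicate runs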). The note with it: Fluo4 calcium fluorescence, at 1 µM; hits give high values.
The subject of assay [3] is TRPC4 (transient receptor potential cation channel C4 beta), mouse. Kind of assay: positive allosteric modulators of mouse TRPC4, confirmation, cell-based, second round, Fluo-4, HEK293 TRPC4beta/mu-opioid, 1 µM (AID 2554;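 active = primary screen hit whose fluorescence ratio, in both repeats, exceeds the weak agonist control mean by 3 SD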). The settings on record: DAMGO EC20, Fluo-4 calcium flux, at 1 µM; hits give high values. For orientation: A change in cytosolic calcium serves as a functional read-out for many receptors and channels.

Assay [4] has as its system TRPC4 beta (transient receptor potential cation channel C4), mouse. Kind of assay: positive allosteric modulators of mouse TRPC4, confirmation, cell-based, Fluo-4, HEK293 TRPC4beta/mu-opioid (AID 2555;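 active = primary screen hit whose calcium fluorescence ratio, in both repeats, exceeds the weak agonist control mean by 3 SD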). The settings on record: DAMGO EC20, Fluo-4 calcium flux, at 10 µM; hits give high values.
The target in assay [5] is Short transient receptor potential channel 4 (Mus musculus) (UniProt Q9QUQ5). Kind of assay: inhibitors of mouse TRPC4 channel, confirmation, cell-based, Fluo4, HEK293 TRPC4beta/mu-opioid (AID 2636;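 active = calcium signal cut by more than 3 SD below the full-agonist control yet still positive, in both repeats and the earlier primary screen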). The note with it: DAMGO, Fluo4 calcium flux, at 10 µM; hits give high values.
Sequence of Short transient receptor potential channel 4 (Mus musculus) (Q9QUQ5 whole entry, looked up): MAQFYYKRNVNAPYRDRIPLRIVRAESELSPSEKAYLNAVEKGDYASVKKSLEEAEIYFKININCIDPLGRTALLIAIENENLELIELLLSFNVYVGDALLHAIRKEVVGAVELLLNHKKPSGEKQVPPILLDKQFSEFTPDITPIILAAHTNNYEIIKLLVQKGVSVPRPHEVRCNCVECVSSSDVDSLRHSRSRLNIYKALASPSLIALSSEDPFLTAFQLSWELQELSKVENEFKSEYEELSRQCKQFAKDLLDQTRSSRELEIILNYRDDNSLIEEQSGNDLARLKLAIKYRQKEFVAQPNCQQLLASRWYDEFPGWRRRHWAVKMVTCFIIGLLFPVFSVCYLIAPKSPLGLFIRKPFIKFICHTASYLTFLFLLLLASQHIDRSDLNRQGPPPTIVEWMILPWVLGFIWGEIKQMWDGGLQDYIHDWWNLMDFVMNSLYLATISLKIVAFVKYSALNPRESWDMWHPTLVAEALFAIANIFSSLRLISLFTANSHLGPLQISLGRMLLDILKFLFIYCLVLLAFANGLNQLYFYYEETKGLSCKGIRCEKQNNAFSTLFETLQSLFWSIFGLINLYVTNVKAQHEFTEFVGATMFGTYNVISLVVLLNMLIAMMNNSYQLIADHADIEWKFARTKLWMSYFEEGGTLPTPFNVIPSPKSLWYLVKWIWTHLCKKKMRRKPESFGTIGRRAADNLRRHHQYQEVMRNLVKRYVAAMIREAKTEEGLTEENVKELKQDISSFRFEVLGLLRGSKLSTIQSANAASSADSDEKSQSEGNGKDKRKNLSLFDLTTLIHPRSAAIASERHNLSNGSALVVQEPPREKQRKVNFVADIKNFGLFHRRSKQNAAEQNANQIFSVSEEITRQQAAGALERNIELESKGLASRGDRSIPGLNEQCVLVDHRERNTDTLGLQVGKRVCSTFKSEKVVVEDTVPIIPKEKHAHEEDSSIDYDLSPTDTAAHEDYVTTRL
Assay [6] shares this target. Kind of assay: inhibitors of mouse TRPC4 channel, confirmation, cell-based, second round, Fluo4, HEK293 TRPC4beta/mu-opioid, 1 µM (AID 2637;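 active = calcium signal ratio cut to more than 3 SD under the fully stimulated control mean yet still positive, in both repeats and the primary screen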;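 as to inhibition: percent of integrated ratio relative to wells lacking test compound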). The settings on record: Fluo4 calcium flux, DAMGO, at 1 µM; hits give high values.
For assay [7] the target is unchanged. The experiment in a line: mouse TRPC4 channel activators, dose response, cell-based, HEK293 TRPC4/mu-opioid, Fluo-4 calcium (AID 434937;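 active = primary screen activator hit with a dose response curve and TRPC4 channel activation at any tested dose; inactive = no activation, no dose response, or not a primary hit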).
For assay [8] the target is unchanged. The experiment in a line: TRPC4 positive allosteric modulators, dose response, cell-based, HEK293 TRPC4/mu-opioid, Fluo-4 calcium, EC20 DAMGO (AID 434941;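 active = earlier screen potentiator hit that boosts the TRPC4 ion channel at some dose, with a dose response; inactive = no potentiation, no dose response, or not a prior hit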;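 also: calcium entry triggered by an EC20 dose of DAMGO at the co-expressed mu-opioid receptor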).
For assay [9], the target named is Short transient receptor potential channel 6 (Mus musculus) (UniProt Q61143). The experiment in a line: inhibition of mouse TRPC6 channel, confirmation, selectivity assay for TRPC4 inhibitor project, cell-based, HEK293, membrane potential dye, duplicate (AID 434948;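 active = active in primary screen and both duplicates, each dropping signal beyond three positive-control SD with fluorescence still positive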). The note with it: HEK293 TRPC6, membrane potential dye fluorescence, at 10 µM, stimulated with maximal-effect acetylcholine; hits give high values.
Sequence of Short transient receptor potential channel 6 (Mus musculus) (Q61143 whole entry, looked up): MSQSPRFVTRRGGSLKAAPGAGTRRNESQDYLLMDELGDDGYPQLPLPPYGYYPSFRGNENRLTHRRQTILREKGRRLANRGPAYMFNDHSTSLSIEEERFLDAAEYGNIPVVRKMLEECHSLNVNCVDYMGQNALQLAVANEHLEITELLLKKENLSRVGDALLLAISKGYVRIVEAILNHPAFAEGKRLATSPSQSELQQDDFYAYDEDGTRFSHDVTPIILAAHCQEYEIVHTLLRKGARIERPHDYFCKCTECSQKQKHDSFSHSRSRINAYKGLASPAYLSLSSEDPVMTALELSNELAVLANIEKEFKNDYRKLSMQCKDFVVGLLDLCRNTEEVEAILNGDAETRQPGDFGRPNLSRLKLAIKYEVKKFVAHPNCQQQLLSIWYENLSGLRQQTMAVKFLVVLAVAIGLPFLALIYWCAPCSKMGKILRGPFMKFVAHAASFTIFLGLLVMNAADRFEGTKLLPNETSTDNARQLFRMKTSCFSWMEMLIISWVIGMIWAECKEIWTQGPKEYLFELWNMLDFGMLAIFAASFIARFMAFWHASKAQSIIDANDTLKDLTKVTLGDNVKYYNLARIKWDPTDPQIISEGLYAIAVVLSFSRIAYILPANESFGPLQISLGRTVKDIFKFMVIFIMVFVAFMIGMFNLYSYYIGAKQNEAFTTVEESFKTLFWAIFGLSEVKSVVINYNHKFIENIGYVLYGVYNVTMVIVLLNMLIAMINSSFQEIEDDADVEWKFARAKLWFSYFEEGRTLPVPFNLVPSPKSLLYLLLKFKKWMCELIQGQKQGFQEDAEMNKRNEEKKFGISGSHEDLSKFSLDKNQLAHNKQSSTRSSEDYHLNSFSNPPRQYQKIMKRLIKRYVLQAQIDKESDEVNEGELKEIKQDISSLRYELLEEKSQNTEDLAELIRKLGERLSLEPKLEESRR

The target is the same in assay [10]. Kind of assay: activation of mouse TRPC6 channel, confirmation, selectivity assay for TRPC4 activator project, cell-based, HEK293, membrane potential dye, duplicate (AID 434950). The settings on record: HEK293 TRPC6, membrane potential fluorescence, at 10 µM; hits give high values.
For assay [11] the target is unchanged. The experiment in a line: TRPC6 potentiation by TRPC4 potentiator hits, confirmation, selectivity assay for TRPC4 potentiator project, HEK293 cells, membrane potential dye, duplicate (AID 434952;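 active = compound raising the membrane signal above positive-control mean plus 3 SD in both repeats, and a primary screen hit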). The settings on record: HEK293 TRPC6, membrane potential dye fluorescence, at 10 µM, maximal acetylcholine added after compound; hits give high values.
The target of assay [12] is Short transient receptor potential channel 4 (Mus musculus) (UniProt Q9QUQ5). Kind of assay: calcium flux activators in TRPC4/5HT1a cells, counter-screen for TRPC4 activator project, cell-based, second counter screen, HEK293 TRPC4/5HT1a, Fluo-4 (AID 434977;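 active = calcium signal rise above buffer-control mean plus 5 SD in both duplicates, and also a hit in the primary screen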). The note with it: Fluo-4 calcium flux, at 10 µM; hits give high values.
The nature of assay [13]: calcium flux inhibitors in TRPC4/5HT1a cells, confirmation, counter-screen for TRPC4 inhibitor project, cell-based, second counter screen, HEK293 TRPC4/5HT1a, Fluo-4 (AID 434978;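 active = primary screen active whose calcium signal fell more than 3 SD beyond the full-serotonin control mean in both duplicate plates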;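 as to outcome: serotonin given first at submaximal then at maximal dose after compound preincubation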). The settings on record: Fluo-4 calcium flux, at 10 µM, serotonin added to trigger calcium flux; hits give high values.
The test system of assay [14] is TRPC4 (mouse), co-expressed with 5HT1a in HEK293. Kind of assay: calcium flux potentiators in TRPC4/5HT1a cells, confirmation, counter-screen for TRPC4 potentiator project, cell-based, second counter screen, HEK293 TRPC4/5HT1a, Fluo-4 (AID 434979;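 active = signal rise over 3 SD above mean of control wells given weak agonist, in both repeats and first screen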). The note with it: Fluo-4 calcium flux, at 10 µM, serotonin added at its EC20 dose; hits give high values.
The nature of assay [15]: calcium flux activation in mu-opioid HEK293 cells, confirmation, counter-screen for TRPC4 activator project, cell-based, HEK293 mu-opioid receptor line (AID 449723;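 active = hit in primary screen, with calcium signal over 5 SD above buffer well mean in both duplicates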;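 also: counter screen cells carry the mu-opioid receptor alone and lack TRPC4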). The settings on record: Fluo-4 calcium fluorescence, at 10 µM; hits give high values.
Assay [16] can be described thus: calcium flux enhancement in mu-opioid HEK293 cells, confirmation, counter-screen for TRPC4 allosteric potentiator project, cell-based, HEK293 mu-opioid receptor line (AID 449724;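 active = calcium signal rise more than 3 SD above the low-dose agonist control mean, in both duplicate plates and the primary screen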;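 also: HEK293 cells carrying mu-opioid receptor only with no TRPC4 channel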). The note with it: Fluo-4 calcium flux, at 10 µM, compound added before EC20 DAMGO stimulus; hits give high values.

From PubChem BioAssay come the findings set out here.

The structures appear in SMILES notation. For some assays here: Entries with a potency or affinity are not part of this list. Activity calls are given as the source filed them.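 The calls were made as follows, unless noted: active = membrane potential signal rise above negative control mean plus 3 SD in both duplicates, also active in the earlier TRPC4 screen; inactive = the rest.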

Usually inhibition stands for the change of the read-out against control, counted positive when it falls.

On to `Cc1nn(-c2nc3ccccc3n2Cc2ccccc2)c2c1C(=O)CC(C)(C)C2`, for which the outcome in assay [1], in assay [2], in assay [3], in assay [4], in [6] and in assay [7] was inactive. Moreover, the result in assay [8], in assay [9], in assay [10], in assay [11], in [12] and in assay [14] was inactive. The result in [15] and in assay [16] was inactive. In addition, the inhibition in [5] was 72% (active); in assay [13], 13.5% (active).
On to `COc1ccc(SC[C@H](Cc2ccccc2)N2CCN(C)CCC2=O)cc1`, for which the result in assay [1], in [2], in assay [3], in assay [4], in [7] and in assay [8] was inactive. Besides, the molecule was called inactive in assay [9], in assay [10], in assay [11], in assay [12], in assay [13] and in assay [14]. The result in assay [15] and in assay [16] was inactive. The inhibition in [5] was 95% (active); in [6], 40% (active).
For `CN(C)CCN1C(=O)C2C(C(=O)Nc3cc(Cl)cc(Cl)c3)C3C=CC2(O3)C1C(=O)NC1CCCCC1` (centres undefined), the result in [1], in [2], in [3], in assay [4], in assay [6] and in [7] was inactive. For the same molecule, the outcome in [8], in assay [9], in assay [10], in [11], in assay [12] and in assay [13] was inactive. Also, the outcome in [14], in [15] and in assay [16] was inactive. Also, the inhibition in assay [5] is 71% (active).
On to `COC(=O)c1cccc(NC(=S)Nc2cccc(Cl)c2Cl)c1`, for which the result in assay [1], in assay [2], in assay [3], in [4], in assay [6] and in [7] was inactive. Besides, the result in [8], in assay [9], in assay [10], in assay [11], in [12] and in assay [13] was inactive. In addition, the result in assay [14], in assay [15] and in assay [16] was inactive. In addition, the inhibition in assay [5] is 78% (active).
Regarding `Fc1ccc(CN2CCC(Cc3ccccc3)CC2)cc1F`, the result in assay [1], in assay [2], in assay [3], in [4], in [6] and in assay [7] was inactive. Also, the outcome in [8], in assay [9], in assay [10], in [11], in [12] and in assay [14] was inactive. Also, the result in assay [15] and in assay [16] was inactive. Moreover, the inhibition was 89% (active) in assay [5] and 25.9% (active) in assay [13].
For the molecule `COc1cc2c(cc1OC)C(C)N(CCc1ccc(Cl)cc1)CC2` (centres undefined), the result in [1], in assay [2], in assay [3], in [4], in [6] and in [7] was inactive. Also, the result in assay [8], in assay [9], in [10], in assay [11], in assay [12] and in assay [13] was inactive. The result in assay [14], in assay [15] and in assay [16] was inactive. In addition, the inhibition in assay [5] was 75% (active).
Consider `OCc1ccccc1CNCc1ccccc1`, for which the result in assay [1], in assay [2], in [3], in assay [4], in [7] and in assay [8] was inactive. Further, the result in assay [9], in assay [10], in assay [11], in [12], in assay [14] and in assay [15] was inactive. Further, the result in assay [16] was inactive. The results for the inhibition in [5], in assay [6] and in assay [13] were 95% (active), 52% (active) and 18.7% (active), respectively.
On to `OCCNc1nc2ccccc2n1CCN1CCCCC1`, for which the result in assay [1], in assay [2], in [3], in [4], in assay [6] and in assay [7] was inactive. In addition, the result in assay [8], in assay [9], in [10], in [11], in assay [12] and in assay [14] was inactive. Also, the result in assay [15] and in assay [16] was inactive. Further, the inhibition in assay [5] is 91% (active); in assay [13], 22.9% (active).
Consider `Brc1ccc(N/N=C(/N=Nc2nn[nH]n2)c2ccccc2)cc1`, for which the result in assay [1], in assay [2], in assay [3], in [4], in assay [5] and in assay [6] was inactive. Besides, the result in assay [7], in [8], in assay [10], in assay [11], in [12] and in [14] was inactive. For the same molecule, the outcome in [15] and in assay [16] was inactive. Also, the values for the inhibition in assay [9] and in [13] were 25.5% (active) and 30.4% (active), respectively.
`CCCCCCCCCCCCOC(=O)C[N+](C)(C)C`: the outcome in assay [1], in assay [2], in [3], in assay [4], in [5] and in assay [6] was inactive. In addition, the outcome in assay [7], in assay [8], in [9], in assay [10], in assay [11] and in assay [12] was inactive. Further, the result in [14], in [15] and in assay [16] was inactive. Besides, in [13], the inhibition is 37.5% (active).
In the case of `c1ccc(Cn2c(NCc3ccco3)nc3ccccc32)cc1`, the outcome in assay [1], in assay [2], in assay [3], in assay [4], in [7] and in assay [8] was inactive. Also, the molecule was called inactive in assay [9], in assay [10], in assay [11], in [12], in assay [14] and in [15]. Besides, in assay [16], the outcome was inactive. Besides, the figures for the inhibition in assay [5], in assay [6] and in assay [13] were 95% (active), 75% (active) and 25.2% (active), respectively.
`CC1CCc2c(sc3ncnc(SCC(=O)Nc4ccc(C(=O)O)cc4)c23)C1` (centres undefined): the result in assay [1], in assay [2], in assay [3], in [4], in assay [7] and in assay [8] was inactive. The outcome in assay [9], in assay [10], in assay [11], in [12], in assay [13] and in assay [14] was inactive. In addition, the outcome in assay [15] and in assay [16] was inactive. Also, the inhibition in assay [5] was 88% (active); in [6] it was 45% (active).
In the case of `Cc1cc([N+](=O)[O-])ccc1NCc1ccccc1`, the outcome in assay [1], in [2], in assay [3], in assay [4], in [7] and in [8] was inactive. The molecule was classed as inactive in assay [9], in assay [10], in assay [11], in [12], in assay [13] and in [14]. In addition, the result in assay [15] and in assay [16] was inactive. The results for the inhibition in [5] and in assay [6] were 97% (active) and 44% (active), respectively.
Take `Cc1nn(C(=O)c2cccc([N+](=O)[O-])c2)c(C)c1Sc1ccccc1`: the outcome in assay [1], in assay [2], in [3], in [4], in assay [6] and in [7] was inactive. In addition, the result in assay [8], in [9], in assay [10], in assay [11], in assay [12] and in assay [14] was inactive. The outcome in [15] and in assay [16] was inactive. In addition, the inhibition was 88% (active) in assay [5] and 32.5% (active) in assay [13].
